Assay results: PubChem BioAssay AID1159580 (chemical genetic matrix, 2015)
Values joined by “and” are separate entries in the source; they are usually repeats but may differ in a detail not shown here. Equal values may be shown once. The campaign covered roughly 5,500 compounds. About 2,000 (36%) were called active. Another 18% or so got no clear call; they are omitted. Rule as the data show it: active = normalized growth mostly below about 0.91 (no sharp cut-off); inconclusive = no clear call, values can overlap the other calls; inactive = mostly above about 0.92. This is one part of the list.

Experiment: chemical genetic growth profiling, strain panel (AID 1159580);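 also: tested at 20 µM; growth read once vehicle control cultures reached saturation at 30 °C; 1 = growth at the plate median or of vehicle wells; lower values mean less growth of the strain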
Details: growth OD

Measured: normalized growth

CC(=O)O[C@@H]1CC2C(C)(C)C(=O)C=C[C@]2(C)C2CC[C@]3(C)C(=CC(=O)O[C@H]3c3ccoc3)[C@@]21C (stereo partly drawn)
inactive: S. cerevisiae deletion strains, locus YAL013W, strain DEP1, hits give low values 0.996 | S. cerevisiae deletion strains, locus YAL021C, strain ccr4, hits give low values 1.01 | S. cerevisiae deletion strains, locus YAL026C, strain drs2, hits give low values 1.01 | S. cerevisiae deletion strains, locus YAL030W, strain snc1, hits give low values 1 | S. cerevisiae deletion strains, locus YBL061C, strain skt5, hits give low values 1.03 | S. cerevisiae deletion strains, locus YBR009C, strain hhf1, hits give low values 1.01 | S. cerevisiae deletion strains, locus YBR021W, strain FUR4, hits give low values 0.988 | S. cerevisiae deletion strains, locus YBR023C, strain chs3, hits give low values 1 | S. cerevisiae deletion strains, locus YBR171W, strain sec66, hits give low values 1.01 | S. cerevisiae deletion strains, locus YBR229C, strain ROT2, hits give low values 0.941 | S. cerevisiae deletion strains, locus YBR231C, strain swc5, hits give low values 0.998 | S. cerevisiae deletion strains, locus YBR279W, strain paf1, hits give low values 1.01 | S. cerevisiae deletion strains, locus YCL011C, strain gbp2, hits give low values 0.993 | S. cerevisiae deletion strains, locus YCL016C, strain dcc1, hits give low values 1.01 | S. cerevisiae deletion strains, locus YCL029C, strain bik1, hits give low values 0.977 | S. cerevisiae deletion strains, locus YCL069W, strain vba3, hits give low values 1 | S. cerevisiae deletion strains, locus YCR088W, strain abp1, hits give low values 1.01 | S. cerevisiae deletion strains, locus YDL005C, strain med2, hits give low values 0.995 | S. cerevisiae deletion strains, locus YDL035C, strain GPR1, hits give low values 0.964 | S. cerevisiae deletion strains, locus YDL040C, strain nat1, hits give low values 1 | S. cerevisiae deletion strains, locus YDL074C, strain BRE1, hits give low values 0.979 | S. cerevisiae deletion strains, locus YDL101C, strain DUN1, hits give low values 1 | S. cerevisiae deletion strains, locus YDL185W, strain tfp1, hits give low values 0.959 | S. cerevisiae deletion strains, locus YDL192W, strain arf1, hits give low values 0.978 | S. cerevisiae deletion strains, locus YDR001C, strain nth1, hits give low values 1.01 | S. cerevisiae deletion strains, locus YDR069C, strain doa4, hits give low values 1.02 | S. cerevisiae deletion strains, locus YDR101C, strain arx1, hits give low values 0.956 | S. cerevisiae deletion strains, locus YDR137W, strain rgp1, hits give low values 1.05 | S. cerevisiae deletion strains, locus YDR159W, strain sac3, hits give low values 1.01 | S. cerevisiae deletion strains, locus YDR162C, strain NBP2, hits give low values 0.988 | S. cerevisiae deletion strains, locus YDR195W, strain ref2 0.968 | S. cerevisiae deletion strains, locus YDR297W, strain sur2, hits give low values 0.992 | S. cerevisiae deletion strains, locus YDR318W, strain mcm21, hits give low values 0.983 | S. cerevisiae deletion strains, locus YDR334W, strain swr1, hits give low values 1.01 | S. cerevisiae deletion strains, locus YDR335W, strain msn5, hits give low values 1.01 | S. cerevisiae deletion strains, locus YDR388W, hits give low values 0.983 | S. cerevisiae deletion strains, locus YDR392W, strain spt3, hits give low values 1.01 | S. cerevisiae deletion strains, locus YDR502C, strain sam2, hits give low values 1.02 | S. cerevisiae deletion strains, locus YEL003W, strain gim4, hits give low values 1.01 | S. cerevisiae deletion strains, locus YEL037C, strain rad23, hits give low values 1 | S. cerevisiae deletion strains, locus YEL061C, strain CIN8 (second series), hits give low values 1.01 | S. cerevisiae deletion strains, locus YER015W, strain faa2, hits give low values 1.01 | S. cerevisiae deletion strains, locus YER016W, strain bim1, hits give low values 1.01 | S. cerevisiae deletion strains, locus YER110C, hits give low values 0.966 | S. cerevisiae deletion strains, locus YER111C, strain swi4, hits give low values 1.01 | S. cerevisiae deletion strains, locus YER155C, strain BEM2 (second series), hits give low values 1 | S. cerevisiae deletion strains, locus YER155C, strain BEM2, hits give low values 0.989 | S. cerevisiae deletion strains, locus YER167W, strain BCK2, hits give low values 0.975 | S. cerevisiae deletion strains, locus YFR010W, strain ubp6, hits give low values 1.01 | S. cerevisiae deletion strains, locus YGL078C, strain dbp3, hits give low values 1.02 | S. cerevisiae deletion strains, locus YGL086W, strain mad1, hits give low values 0.992 | S. cerevisiae deletion strains, locus YGL167C, strain pmr1, hits give low values 1 | S. cerevisiae deletion strains, locus YGL173C, strain kem1, hits give low values 1 | S. cerevisiae deletion strains, locus YGL227W, strain vid30, hits give low values 1.01 | S. cerevisiae deletion strains, locus YGL240W, strain doc1, hits give low values 1 | S. cerevisiae deletion strains, locus YGL248W, strain PDE1, hits give low values 1.01 | S. cerevisiae deletion strains, locus YGL253W, strain hxk2, hits give low values 0.998 | S. cerevisiae deletion strains, locus YGR135W, strain pre9, hits give low values 1.1 | S. cerevisiae deletion strains, locus YGR252W, strain gcn5, hits give low values 1.04 | S. cerevisiae deletion strains, locus YHR013C, strain ard1, hits give low values 0.988 | S. cerevisiae deletion strains, locus YHR027C, strain rpn1, hits give low values 0.993 | S. cerevisiae deletion strains, locus YHR030C, strain SLT2, hits give low values 1.02 | S. cerevisiae deletion strains, locus YHR079C, strain IRE1 (second series), hits give low values 0.982 | S. cerevisiae deletion strains, locus YHR079C, strain IRE1, hits give low values 0.997 | S. cerevisiae deletion strains, locus YHR094C, strain hxt1, hits give low values 0.969 | S. cerevisiae deletion strains, locus YHR129C, strain ARP1, hits give low values 0.993 | S. cerevisiae deletion strains, locus YHR142W, strain chs7, hits give low values 1.04 | S. cerevisiae deletion strains, locus YHR200W, strain rpn10, hits give low values 0.994 | S. cerevisiae deletion strains, locus YIL066C, strain RNR3, hits give low values 0.956 | S. cerevisiae deletion strains, locus YIL073C, strain SPO22, hits give low values 0.989 | S. cerevisiae deletion strains, locus YIL125W, strain kgd1, hits give low values 0.981 | S. cerevisiae deletion strains, locus YIR030C, strain dcg1, hits give low values 0.987 | S. cerevisiae deletion strains, locus YJL092W, strain hpr5, hits give low values 1 | S. cerevisiae deletion strains, locus YJL095W, strain BCK1 (second series), hits give low values 0.999 | S. cerevisiae deletion strains, locus YJL095W, strain BCK1, hits give low values 1.06 and 1.03 | S. cerevisiae deletion strains, locus YJL115W, strain asf1, hits give low values 1 | S. cerevisiae deletion strains, locus YJL129C, strain trk1, hits give low values 1.02 | S. cerevisiae deletion strains, locus YJL134W, strain LCB3, hits give low values 0.97 | S. cerevisiae deletion strains, locus YJL154C, strain vps35, hits give low values 1 | S. cerevisiae deletion strains, locus YJL164C, strain tpk1, hits give low values 1 | S. cerevisiae deletion strains, locus YJL166W, strain qcr8, hits give low values 1 | S. cerevisiae deletion strains, locus YJL168C, strain set2, hits give low values 0.995 | S. cerevisiae deletion strains, locus YJL187C, strain SWE1 (second series), hits give low values 1.03 | S. cerevisiae deletion strains, locus YJR066W, strain TOR1, hits give low values 0.96 | S. cerevisiae deletion strains, locus YKL009W, strain mrt4, hits give low values 0.986 | S. cerevisiae deletion strains, locus YKL068W, hits give low values 0.992 | S. cerevisiae deletion strains, locus YKL085W, strain MDH1 (second series), hits give low values 0.996 | S. cerevisiae deletion strains, locus YKL085W, strain MDH1, hits give low values 0.996 | S. cerevisiae deletion strains, locus YKL160W, strain elf1, hits give low values 1.01 | S. cerevisiae deletion strains, locus YKR001C, strain vps1, hits give low values 0.985 | S. cerevisiae deletion strains, locus YKR026C, strain gcn3, hits give low values 1.01 | S. cerevisiae deletion strains, locus YKR091W, strain srl3, hits give low values 1 | S. cerevisiae deletion strains, locus YLL001W, strain dnm1, hits give low values 1.01 | S. cerevisiae deletion strains, locus YLL026W, hits give low values 1.02 | S. cerevisiae deletion strains, locus YLL041C, strain sdh2, hits give low values 1.02 | S. cerevisiae deletion strains, locus YLR027C, strain aat2, hits give low values 1.01 | S. cerevisiae deletion strains, locus YLR039C, strain RIC1, hits give low values 0.971 | S. cerevisiae deletion strains, locus YLR058C, strain SHM2, hits give low values 0.981 | S. cerevisiae deletion strains, locus YLR102C, strain apc9, hits give low values 0.974 | S. cerevisiae deletion strains, locus YLR113W, strain HOG1, hits give low values 0.962 | S. cerevisiae deletion strains, locus YLR221C, strain rsa3, hits give low values 1 | S. cerevisiae deletion strains, locus YLR258W, strain gsy2, hits give low values 1 | S. cerevisiae deletion strains, locus YLR262C, strain YPT6 (second series), hits give low values 1.01 | S. cerevisiae deletion strains, locus YLR268W, strain sec22, hits give low values 0.964 | S. cerevisiae deletion strains, locus YLR320W, strain mms22, hits give low values 1.01 | S. cerevisiae deletion strains, locus YLR342W, strain FKS1 (second series), hits give low values 1 | S. cerevisiae deletion strains, locus YLR342W, strain FKS1, hits give low values 0.999 | S. cerevisiae deletion strains, locus YLR357W, strain rsc2, hits give low values 1.03 | S. cerevisiae deletion strains, locus YLR370C, strain arc18, hits give low values 1.02 | S. cerevisiae deletion strains, locus YLR371W, strain rom2, hits give low values 0.967 | S. cerevisiae deletion strains, locus YLR384C, strain iki3, hits give low values 1.02 | S. cerevisiae deletion strains, locus YLR418C, strain cdc73, hits give low values 1.04 | S. cerevisiae deletion strains, locus YML016C, strain PPZ1, hits give low values 0.973 | S. cerevisiae deletion strains, locus YML032C, strain rad52, hits give low values 0.966 | S. cerevisiae deletion strains, locus YML120C, strain ndi1, hits give low values 0.993 | S. cerevisiae deletion strains, locus YML124C, strain tub3, hits give low values 0.989 | S. cerevisiae deletion strains, locus YMR058W, strain fet3, hits give low values 1 | S. cerevisiae deletion strains, locus YMR078C, strain ctf18, hits give low values 0.983 | S. cerevisiae deletion strains, locus YMR125W, strain sto1, hits give low values 0.999 | S. cerevisiae deletion strains, locus YMR129W, hits give low values 1 | S. cerevisiae deletion strains, locus YMR205C, strain PFK2, hits give low values 1 | S. cerevisiae deletion strains, locus YMR223W, strain ubp8, hits give low values 1.01 | S. cerevisiae deletion strains, locus YMR231W, strain pep5, hits give low values 1.01 | S. cerevisiae deletion strains, locus YMR307W, strain GAS1, hits give low values 0.896 | S. cerevisiae deletion strains, locus YNL067W, strain RPL9B, hits give low values 1.04 | S. cerevisiae deletion strains, locus YNL071W, strain lat1, hits give low values 1.01 | S. cerevisiae deletion strains, locus YNL153C, strain GIM3, hits give low values 1.02 | S. cerevisiae deletion strains, locus YNL183C, strain NPR1, hits give low values 0.993 | S. cerevisiae deletion strains, locus YNL209W, strain ssb2, hits give low values 0.991 | S. cerevisiae deletion strains, locus YNL233W, strain BNI4, hits give low values 1.02 | S. cerevisiae deletion strains, locus YNL248C, strain rpa49, hits give low values 1.02 | S. cerevisiae deletion strains, locus YNL250W, strain rad50, hits give low values 0.994 | S. cerevisiae deletion strains, locus YNL271C, strain bni1, hits give low values 0.988 | S. cerevisiae deletion strains, locus YNL298W, strain CLA4, hits give low values 0.963 | S. cerevisiae deletion strains, locus YNL307C, strain MCK1, hits give low values 0.991 | S. cerevisiae deletion strains, locus YNL322C, strain KRE1 (second series), hits give low values 1 | S. cerevisiae deletion strains, locus YNR049C, strain mso1, hits give low values 1.02 | S. cerevisiae deletion strains, locus YNR052C, strain pop2, hits give low values 1.02 | S. cerevisiae deletion strains, locus YOL006C, strain TOP1, hits give low values 0.97 | S. cerevisiae deletion strains, locus YOL012C, strain htz1 0.746 | S. cerevisiae deletion strains, locus YOL147C, strain pex11, hits give low values 0.982 | S. cerevisiae deletion strains, locus YOR001W, strain rrp6, hits give low values 1.01 | S. cerevisiae deletion strains, locus YOR061W, strain CKA2, hits give low values 0.948 | S. cerevisiae deletion strains, locus YOR069W, strain VPS5, hits give low values 0.992 | S. cerevisiae deletion strains, locus YOR070C, strain gyp1, hits give low values 1.02 | S. cerevisiae deletion strains, locus YOR080W, strain dia2, hits give low values 0.995 | S. cerevisiae deletion strains, locus YOR083W, strain WHI5, hits give low values 1 | S. cerevisiae deletion strains, locus YOR106W, strain vam3, hits give low values 1.01 | S. cerevisiae deletion strains, locus YOR136W, strain idh2, hits give low values 0.986 | S. cerevisiae deletion strains, locus YOR144C, strain elg1, hits give low values 0.979 | S. cerevisiae deletion strains, locus YOR184W, strain ser1, hits give low values 0.935 | S. cerevisiae deletion strains, locus YOR231W, strain MKK1, hits give low values 1.03 | S. cerevisiae deletion strains, locus YOR265W, strain rbl2, hits give low values 1.03 | S. cerevisiae deletion strains, locus YOR270C, strain vph1, hits give low values 1.07 | S. cerevisiae deletion strains, locus YOR290C, strain snf2, hits give low values 0.996 | S. cerevisiae deletion strains, locus YOR316C, strain cot1, hits give low values 0.981 | S. cerevisiae deletion strains, locus YPL051W, strain arl3, hits give low values 1.01 | S. cerevisiae deletion strains, locus YPL078C, strain atp4, hits give low values 1 | S. cerevisiae deletion strains, locus YPL106C, strain sse1, hits give low values 0.986 | S. cerevisiae deletion strains, locus YPL240C, strain hsp82, hits give low values 1 | S. cerevisiae deletion strains, locus YPL241C, strain CIN2, hits give low values 0.981 | S. cerevisiae deletion strains, locus YPL256C, strain CLN2, hits give low values 1 | S. cerevisiae deletion strains, locus YPR119W, strain clb2, hits give low values 0.988 | S. cerevisiae deletion strains, locus YPR141C, strain kar3, hits give low values 0.992 | S. cerevisiae deletion strains, locus YPR163C, strain tif3, hits give low values 0.971 | S. cerevisiae deletion strains, locus YPR167C, strain met16, hits give low values 0.997 | S. cerevisiae deletion strains, strain wtn01, hits give low values 0.961 | S. cerevisiae strains, strain wild type, hits give low values 0.97
